# PubChem BioAssay (Tox21)
# Inconclusive results are not listed. The source made the active and inactive calls. Calls follow the shape of the full dose curve.
# Target: Beta-2 adrenergic receptor (Homo sapiens) (UniProt P07550)
# Test: Adrenergic beta2 receptor (ADRB2) small molecule agonists, cell-based qHTS assay (AID 1963593)
# Conditions: CHO-ADRB2 cells, cAMP HTRF, 30 min; series mostly up to 42.5 µM; activation: at the top concentration
# Source text: National Center for Advancing Translational Sciences [NCATS]
# Division of Preclinical Innovation [DPI]
# U.S. Environmental Protection Agency [EPA]
# National Institutes of Environmental Health Sciences [NIEHS]
# National Toxicology Program [NTP]
# U.S. Food and Drug Administration [FDA]
# Beta adrenergic receptors (Beta-ARs) belong to the G-protein coupled receptor (GPCR) superfamily, includes three subtypes - beta1, beta2, and beta3. Beta1-AR is the predominant receptor subtype expressed in the heart, and beta2-AR is expressed in the kidney, lung, blood vessel and in the heart, and beta3 is found in the adipocytes. Beta1 and 2 ARs couple to Gs protein and elevate cyclic adenosine mono phosphate (cAMP), which activates protein kinase A and leads to the downstream signaling responsible for the physiological actions. Beta-AR agonists or antagonists are the most prescribed therapeutic agents for heart failure and asthma, and these were one of the first target receptors for the rational drug design. Tox21 10K compound library was screened using the cAMP-Gs dynamic assay (Cisbio Bioassays, Shelton, CT) to identify agonists/antagonists of the Gs-coupled human adrenergic, beta2 receptor (ADRB2) in the CHO-ADRB2 cell line (Codex BioSolutions, Inc. Gaithersburg, MD), which stably over-expresses ADRB2. The principle of cAMP-Gs dynamic assay is based on HTRF technology, which facilitates the fluorescence resonance energy transfer (FRET) between donor Europium cryptate and acceptor d2-labeled cAMP. The cAMP generated within cells competes with the red acceptor, d2-labled cAMP, for binding to the monoclonal anti-cAMP-cryptate (Europium donor). An increase in intracellular cAMP leads to the disruption of FRET signal, and the signal is inversely proportional to the cAMP concentration. Isoproterenol HCl (Sigma-Aldrich, St. Louis, MO) was used as a positive control in the screening.
# Tox21 Assay Protocol Summary:
# CHO-ADRB2 cells were dispensed at 1,000/well in 4uL assay medium into white/solid 1536-well plates (Greiner Bio-One North America Inc., Monroe, NC) using a Multidrop Combi dispenser (ThermoFisher Scientific, Waltham, MA). The assay plates were incubated at 37C and 5% CO2 for an overnight (18-20hr). Then positive control and test compounds dissolved in DMSO were transferred to the assay plates at 23nL using a Pintool station (Wako, San Diego, CA). Following the compound and positive control transfer, 1uL stimulation mix containing 100uM IBMX and 25uM Ro-20-1724 was added to each well of the assay plates using BioRAPTR Flying Reagent Dispenser (FRD, Beckman Coulter, Brea, CA). The assay plates were incubated at room temperature for 0.5hr. Then 2.5ul each d2-labled cAMP and anti-cAMP-cryptate solutions were added separately to each well of the assay plates using an FRD and the assay plates were incubated at room temperature for 1hr.
# % is scaled to controls: 0 for no effect and ±100 for the full control effect.
# Sequence of Beta-2 adrenergic receptor (Homo sapiens) (P07550 whole entry, looked up): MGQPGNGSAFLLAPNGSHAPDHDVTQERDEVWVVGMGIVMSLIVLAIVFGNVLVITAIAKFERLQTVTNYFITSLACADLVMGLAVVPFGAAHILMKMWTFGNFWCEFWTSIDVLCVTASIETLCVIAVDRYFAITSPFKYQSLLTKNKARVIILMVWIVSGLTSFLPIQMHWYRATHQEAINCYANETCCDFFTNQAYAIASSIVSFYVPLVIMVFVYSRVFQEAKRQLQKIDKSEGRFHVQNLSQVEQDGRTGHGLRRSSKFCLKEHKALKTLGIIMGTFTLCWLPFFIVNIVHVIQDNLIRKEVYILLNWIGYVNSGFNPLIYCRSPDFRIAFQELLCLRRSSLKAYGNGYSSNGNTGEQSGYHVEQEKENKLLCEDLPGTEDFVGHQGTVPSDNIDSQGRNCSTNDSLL
row,Compound,activation
1,C1CCN(CN2CCCCC2)CC1,4.91% [at 92.4 µM] (inactive)
2,CCCCCCCCCCCCCCCCCCN(C)C,0.642% (inactive)
3,CCOC(=O)C(Br)c1ccccc1 (stereo not given),-10.8% [at 92.4 µM] (inactive)
4,CO/N=C(\C(=O)N[C@@H]1C(=O)N2C(C(=O)O)=C(CSc3nc(=O)c(O)nn3C)CS[C@H]12)c1csc(N)n1,6.98% (inactive)
5,CC(=O)C(C)=O,10.9% [at 92.4 µM] (inactive)
6,CCOC(=O)c1cccnc1,16.4% (inactive)
7,Nc1nc(-c2ccc([N+](=O)[O-])cc2)cs1,-4.34% [at 92.4 µM] (inactive)
8,O=C(NCCO[N+](=O)[O-])c1cccnc1,-2.13% (inactive)
9,CC(C)=CCC1C(=O)N(c2ccccc2)N(c2ccccc2)C1=O,14% (inactive)
10,CCN[C@@H]1C[C@H](N)[C@@H](OC2OC(CN)=CCC2N)[C@H](O)[C@H]1O[C@H]1OC[C@](C)(O)[C@H](NC)[C@H]1O (stereo not given in full),7.07% [at 0.349 µM] (inactive)
11,Cc1cccc(Nc2ccncc2S(=O)(=O)NC(=O)NC(C)C)c1,-11.2% (inactive)
12,CCNC(=O)NCCCOc1cccc(CN2CCCCC2)c1,-6.01% (inactive)
13,CCn1cc(C(=O)O)c(=O)c2cc(F)c(N3CCNC(C)C3)c(F)c21 (stereo not given),4.58% (inactive)
14,O=C(O)c1cccc(C(=O)O)c1C(=O)O,-8.27% [at 92.4 µM] (inactive)
15,CCCCOc1cc(C(=O)NCCN(CC)CC)c2ccccc2n1,7.6% (inactive)
16,Cc1cc(OI)c(C(C)C)cc1-c1cc(C(C)C)c(OI)cc1C,0.888% (inactive)
17,CCOC(=O)C1CC(=O)C(=C(O)C2CC2)C(=O)C1 (stereo not given),-27.1% [at 92.4 µM] (inactive)
18,CC(C)(Oc1ccc(Cl)cc1)C(=O)OCCCOC(=O)C(C)(C)Oc1ccc(Cl)cc1,4.54% (inactive)
19,CCCOc1ccc(C(=O)OCCN(CC)CC)cc1N,13.5% (inactive)
20,C/C=C/C=C/COC(=O)C(C)C,15.7% [at 92.4 µM] (inactive)

row,Compound,activation
1,CC(C)=CCC1=C(O)c2ccccc2C(=O)C1=O,-7.16% [at 92.4 µM] (inactive)
2,Cc1cc(CC(=O)O)c(C)n1-c1ccc(Cl)cc1,-30.4% (inactive)
3,CCC(=O)O[C@]1(C(=O)CCl)[C@@H](C)C[C@H]2[C@@H]3CCC4=CC(=O)C=C[C@]4(C)[C@@]3(F)[C@@H](O)C[C@@]21C,-3.02% (inactive)
4,CC(=O)O[C@@H]1C(=O)O[C@@H]2[C@H]1OC(=O)[C@@H]2OC(C)=O,-8.32% (inactive)
5,Cc1nc(C2CCCCC2)c(-c2ccc(S(N)(=O)=O)c(F)c2)o1,3.75% (inactive)
6,CCCCCC(=O)OCC,1.84% [at 92.4 µM] (inactive)
7,COC(=O)N/N=C/c1c[n+]([O-])c2ccccc2[n+]1[O-],-30.4% (inactive)
8,CCN(CC)CCNC(=O)c1cc(S(C)(=O)=O)ccc1OC,0.456% (inactive)
9,c1ccc(SSc2ccccc2)cc1,-13.1% [at 92.4 µM] (inactive)
10,CCC(=O)C(=O)CC,3.48% [at 92.4 µM] (inactive)
11,O=C1c2cccc(O)c2C(=O)c2c(O)cc(CO)cc21,12.1% [at 92.4 µM] (inactive)
12,CC1=CP(=O)(c2ccccc2)CC1 (stereo not given),28.9% [at 92.4 µM] (inactive)
13,CCN(CC)CCOc1ccccc1C(=O)CCc1ccccc1,-3.42% (inactive)
14,O=[N+]([O-])c1ccc(CO)cc1,26% [at 92.4 µM] (inactive)
15,O=C1c2ccccc2C(=O)C1c1ccccc1,-3.24% (inactive)
16,CCCCCCCCCCOCC(O)CN (stereo not given),15.3% (inactive)
17,NC(=O)C1(N2CCCCC2)CCN(CCCC(=O)c2ccc(F)cc2)CC1,-20.9% (inactive)
18,CCOC(=O)C(=O)CCCCCCl,3.25% (inactive)
19,CCCCCC[C@@H](CCC)C(=O)O,4.6% (inactive)
20,COc1ccc(/C=C/S(=O)(=O)NC(=O)c2ccc(C)cc2Cl)cc1,-9.76% [at 92.4 µM] (inactive)
